Screening data deposited in PubChem by National Center for Advancing Translational Sciences (NCATS).
Tb PYK inh: qHTS of Trypanosoma Brucei Inhibitors. TbPYK enzyme, Kinase-Glo Plus ATP luminescence, 45 min. Potency, µM (series often up to 76.8 µM), hits mostly inhibitors. actives 0.12% (n = 410,000); active = well fitted curve in the direction sought with a large enough effect; inconclusive = small, poorly fitted or top-dose-only effect, or another doubt; inactive = no such curve, though single readings can be large; an effect the other way counts as inactive or inconclusive; also: nearly all actives have a fitted effect of over 50% in size
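Luminescence from Kinase-Glo Plus, added after a 45-minute room-temperature reaction, served as the end-point read-out. The enzyme and substrate were preincubated with compound before ADP (130 uM final) initiated turnover. Concentration-effect curves came from normalized qHTS data.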
SARS PLpro yeast: qHTS of Yeast-based Assay for SARS-CoV PLP; Potency, µM (titrated, usually from 32.9 µM), usual class: activators; S. cerevisiae expressing SARS-CoV PLpro, growth rescue; actives 0.19% (n = 330,000); AID 485353, 2010; also: nearly all actives have a fitted effect of over 55% in size
NS1 function inh: qHTS Assay for Inhibitors of Influenza NS1 Protein Function; Potency, µM (highest dose often 46.1 µM); actives 0.4% (n = 270,000); also: actives are rising curves; nearly all actives have a fitted effect of over 50% in size
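In this qHTS, NS1 from influenza A is expressed in budding yeast, where it slows growth. Cells are switched from glucose to 2% galactose medium (pH 6.0, -URA), treated with compound, and growth recovery is read at OD600.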
LmPK inhibitor: qHTS Assay for Inhibitors of Leishmania Mexicana Pyruvate Kinase (LmPK) | Q27686 | purified LmPK, Kinase-Glo ATP luminescence, 1 h | Potency, µM (doses to about 57.5 µM), most hits filed as inhibitors | actives 0.37% (n = 290,000); active = well fitted curve in the direction sought with a large enough effect; inconclusive = small, poorly fitted or top-dose-only effect, or another doubt; inactive = no such curve, though single readings can be large; an effect the other way counts as inactive or inconclusive
Target sequence (Q27686 whole entry, looked up): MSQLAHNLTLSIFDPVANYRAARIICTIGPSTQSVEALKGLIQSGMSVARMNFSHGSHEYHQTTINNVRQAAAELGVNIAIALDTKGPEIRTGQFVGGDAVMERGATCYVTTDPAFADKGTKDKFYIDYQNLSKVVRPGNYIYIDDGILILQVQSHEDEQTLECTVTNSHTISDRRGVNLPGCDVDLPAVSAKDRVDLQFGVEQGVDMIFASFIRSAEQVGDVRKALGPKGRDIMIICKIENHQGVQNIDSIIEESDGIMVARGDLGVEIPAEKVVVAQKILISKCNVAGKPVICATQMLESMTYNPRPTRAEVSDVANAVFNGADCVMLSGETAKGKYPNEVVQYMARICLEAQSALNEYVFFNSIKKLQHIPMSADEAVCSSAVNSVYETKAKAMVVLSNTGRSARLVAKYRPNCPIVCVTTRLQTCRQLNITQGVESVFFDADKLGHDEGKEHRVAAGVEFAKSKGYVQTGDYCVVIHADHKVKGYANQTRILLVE
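qHTS format; LmPK 0.1 nM; substrates PEP 0.5 mM and ADP 0.1 mM. One-hour room-temperature incubation, then coupled luciferase luminescence; 0.5 nM enzyme wells mark activation.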
Shiga inhibitor: A qHTS for Small Molecule Inhibitors of Shiga Toxin. Vero cells, Shiga toxin protein synthesis inhibition reporter. inhibition, % at 38.7 µM. actives 9.2% (n = 290,000); in the data active = inhibition mostly above about 28%, no sharp cut-off; inactive = mostly below about 43%
Cycloheximide cs: Cycloheximide Counterscreen for Small Molecule Inhibitors of Shiga Toxin; cell reporter, cycloheximide protein synthesis inhibition counterscreen; max response, %; actives 12% (n = 300,000); AID 2314, 2010; in the data active = max response mostly above about 13%, no sharp cut-off; inactive = mostly below about 14%; also: read at 38.3 µM for the half of the compounds with a filed dose
Numbers stand for hits; n = inactive; u = inconclusive; x = no result shown; [ ] = another dose, or the depositor's remark. The sample as a whole holds a higher share of hits than the screen did. Unless noted, calls follow the shape of the full dose curve.

SMILES	Tb PYK inh	SARS PLpro yeast	NS1 function inh	LmPK inhibitor	Shiga inhibitor	Cycloheximide cs
COC(C[C@H]1O[C@H]1[C@H](O)COCc1ccccc1)OC	n	n	n	n	n	n
CCOC(=O)c1cnc(SCc2nc(N)nc(Nc3ccccc3OC)n2)nc1N	x	n	n	n	n	n
O=C(Nc1ccsc1C(=O)O)c1cccc(C(F)(F)F)c1	n	n	n	n	76.9	61.1
Cc1cc(C(=O)N=Nc2c(O)n(C)c3ccccc23)c(C)o1	n	n	n	n	n	27.4
CC(C)(C)C(=O)O/N=C(\N)c1ccc([N+](=O)[O-])s1	n	n	n	n	n	24
COC(=O)[C@@H](NC(=O)N1CCc2nc(-c3ccccc3)c3c(c2C1)CO[C@@H](C)C3)C(C)C	x	x	x	n[11.5 µM]	x	x
CC1CCCCN1C(=O)COC(=O)c1cc([N+](=O)[O-])ccc1N1CCOCC1 (centres undefined)	n	n	x	x	x	x
COc1cccc(CN(C)C(=O)CSCC(=O)Nc2cc(C)on2)c1OC	n	n	x	x	x	x
CCOc1cc(CNC(=O)Cn2c(=O)c3cccn3c3ccc(F)cc32)cc(OCC)c1OCC	n	x	x	x	x	x
CCOC(=O)C1(CC2CC2)CCN(Cc2ccc(C(=O)OC)cc2)CC1	n	n	n	n	n	n
O=C(Nc1ccc2c(c1)oc1ccccc12)N1CCOCC1	n	n	n	n	83.7	52.3
O=C(/C=C/c1ccc2c(c1)OCO2)N1CCOCC1	n	n	n	n	67	26
CC1(C)CC(=O)C2=C(C1)C(c1cn(-c3ccccc3)nc1-c1ccccc1)C(C#N)=C(N)O2 (centres undefined)	n	n	n	n	n	23
CCC(=O)N(CCC(c1ccc(C)cc1)c1ccco1)Cc1ccco1 (centres undefined)	n	n	n	n	n	n
CN(C)c1ccc(/C=N\NC(=O)c2cccc3cc[nH]c23)cc1	n	n	n	n	56	32
COc1ccc(C(=O)CSc2ccc(-c3ccccc3)nn2)cc1	n	n	n	n	n	n
Cc1csc(NC(=O)c2sc3nc(-c4cccs4)ccc3c2N)n1	n	u	n	n	69.4	41.0
CCN1C(=Nc2ccc(Cl)cc2)SC/C1=C\C(=O)OC	n	n	n	n	n	21.8
COc1cccc(C(=O)NC2=NCCS2)c1OC	n	n	n	n	63	31
O=C(NCC1CCCO1)c1ccc(COc2ccccc2)cc1 (centres undefined)	n	n	n	n	n	n
NNc1nc2c(-c3cccc(C(F)(F)F)c3)nnn2c2ccccc12	n	n	n	n	53	15
Cc1ccc2c(CNCc3cccs3)c(C(=O)O)n(Cc3ccc(F)cc3)c2c1	n	x	x	x	x	x
O=C(Nc1cccc(Cl)c1)c1ccc(Cn2cc(Cl)cn2)cc1	n	n	n	n	79	15
Cc1ccc(-n2ncc3c(Nc4cccc(C(F)(F)F)c4)ncnc32)cc1C	n	x	x	x	x	x
Cc1ccc(SCCC(=O)N2CCC(C)CC2)cc1	n	n	n	n	73	34
SMILES	Tb PYK inh	SARS PLpro yeast	NS1 function inh	LmPK inhibitor	Shiga inhibitor	Cycloheximide cs
COc1ccc(-c2noc(N3CCC(C(=O)NCCCN4CCCCC4)CC3)n2)cc1	n	n	n	n	20	n
CC(CNC(=O)c1ccccc1Cl)c1ccccc1 (centres undefined)	n	n	n	n	36	34
CCOC(=O)c1c(C)oc2nc(C)nc(NCc3ccccc3OC)c12	n	x	x	x	x	x
COc1ccc(CCNC(=O)CCS(=O)(=O)c2cc3c(cc2Cl)NC(=O)CO3)cc1OC	n	x	x	x	x	x
Cc1ccc(/C=N/NC(=O)c2ccco2)cc1	n	n	n	u	37	45
O=C(Nc1nnc(-c2ccc(Br)cc2)o1)c1cccc(N2C(=O)CCC2=O)c1	n	n	x	x	x	x
Cc1[nH]n(C(N)=S)c(=O)c1N=Nc1ccc2ccccc2c1	n	n	x	n	92.5	45.5
CC1=C(c2ccc(C)c(C)c2)S(=O)(=O)N=C1N1CCC(C(=O)Nc2cccc(F)c2)CC1	n	x	x	x	x	x
O=C1C(=C(O)c2ccccc2)C(=O)c2ccccc21	n	n	n	n	n	14
Nc1cccc2c1C(=O)N(CCOc1ccccc1F)C2=O	n	n	n	n	46	19
CCn1cc(-c2n[nH]c(=S)n2-c2ccc(C)cc2Br)c(=O)c2ccc(C)nc21	u	n	n	7.9µM	n	n
O=C(CSc1ccccn1)c1ccc(F)cc1	n	n	n	n	58	34
CCOC(=O)N=Nc1c(O)n(C)c2ccccc12	n	n	n	n	n	n
COC(=O)c1cc(-c2cccc(OC)c2)n[nH]1	n	n	n	n	49.0	23.8
Cc1cc(C)c(Cn2c3ccccc3c3cnn(CC(=O)N4CCCCC4)c(=O)c32)c(C)c1	n	x	x	x	x	x
CCOC(=O)C1CCN(C(=O)COc2ccc(C(=O)c3ccccc3)cc2)CC1	n	n	x	x	x	x
CSc1cccc(NC(=O)Cn2c(=O)n(Cc3ccccc3)c(=O)c3sc4ccccc4c32)c1	n	x	x	x	x	x
O=C(Nc1nc(-c2ccccc2)cs1)c1ccccc1F	n	n	n	n	62.2	41.0
O=C(NCCc1ccccc1)C1CCCN1C(=O)Nc1ccc(Cl)cc1 (centres undefined)	n	n	n	n	n	n
CCOCc1nnc(NC(=O)c2cc(OC)cc(OC)c2)s1	n	n	n	n	n	n
O=C(N/N=C/c1ccccc1O)c1ccc2c(c1)OCO2	n	n	n	n	95.8	49.7
CCOc1ccc(C(=O)NCCN2CCOCC2)cc1	n	n	n	n	n	n
CCOC(=O)CN1CC(C)(C)N(CC(=O)OCC)CC1(C)C	n	x	x	x	x	x
CC(C)(C)NC(=S)N/N=C/c1cccnc1	n	n	n	n	n	n
CC(C)C(=O)Nc1ccc(N2CCN(C)CC2)c(F)c1	n	n	n	n	n	22
SMILES	Tb PYK inh	SARS PLpro yeast	NS1 function inh	LmPK inhibitor	Shiga inhibitor	Cycloheximide cs
O=C(NCc1ccccc1)Oc1cccc(Cl)c1	n	n	n	n	n	9.6
CC(C)CNC(=O)C1(C)CCCCCN1C(=O)c1cc(C#N)cs1 (centres undefined)	n	x	x	x	x	x
CC(C)c1onc(C(=O)NC2CCCC2)c1[N+](=O)[O-]	n	n	x	n	n	n
CC1=C(C(N)=O)C(c2ccc(C)cc2)n2nc(SCc3ccccc3)nc2N1 (centres undefined)	n	x	x	x	x	x
c1ccc2c(CSCc3cccc4ccccc34)cccc2c1	x	x	n	x	x	x
Cc1ccc(C)c(NC(=O)C2COc3ccccc3O2)c1 (centres undefined)	n	n	n	n	n	13.7
COc1ccc(N2C(=O)C3CC(C)=C(C)CC3C2=O)c(OC)c1 (centres undefined)	n	n	n	n	n	n
CC(C)c1ccc(-c2cc(C(=O)NN3CCN(C)CC3)c3ccccc3n2)cc1	n	n	n	n	82	35
